Experimental data published in the supplement of paper PMC10338343.
± gives the standard deviation.

system: MILI (PIWIL2) piRISC loaded with L1MC piRNA (26 nt); test: pre-steady-state target cleavage rate (min^-1); guide: L1MC piRNA 5'p-UAACUAAAUACUAUGCAAGCUGUAGG; MIWI and MILI are mouse PIWI proteins and EfPiwi is from a freshwater sponge; tags in brackets are library labels; higher = faster piRNA-guided slicing of the target; conditions: auxiliary factor: 500 nM mouse GTSF1
How it was run: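 For Cleave-'n-Seq, a transcribed, DNA-blocked target RNA library […] met 1 nM active affinity-purified piRISC with one synthetic guide at 33 °C for 0–8 or 0–960 min in HEPES–potassium acetate buffer, with or without 500 nM GTSF1 partner protein. Uncleaved targets were sequenced and normalised to depth and weakly complementary targets, with three trials pooled and k3 capped at 0.0001 min^-1. A burst-and-steady-state fit supplied the pre-steady-state cleavage rate.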
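Further: 1 nM active piRISC with 0.1 nM target library at 33 °C single turnover.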

Sequence	pre-steady-state target cleavage rate
UCCUGGAUGAGCUUGCAUAGUUUUAAGUUA	0.0195 ± 0.0084
UCCUGCUACAGCUUGCAAUCUAUUUAGUAA	0.0639 ± 0.022
UCCUGGAUCAGCUUGCAUAGUAUAAUGAAA	0.0691 ± 0.022
UCCUGGAUGUCGAAGCACAGUAUUUAGUUA	0.00819 ± 0.0038
UCCUGGAUGUGCUUGGUUAGUAUUUAGAAA	0.00692 ± 0.0045
UCCUGGUACAGCUUGCAUAGUAAAAACAAA	0.0104 ± 0.0051
UCCUGGAACAGCUUGCAUAGUAUUUAGGUA	0.0622 ± 0.017
UCCUGGUUGUGCUUGCAUAGUAUUUACAAA	0.00786 ± 0.0048
UCCUGGAUGUGCUUGCAUAGUAUUAAGAAA	0.00586 ± 0.0036
UCCUGGAUGUCGUAGCAUAGUUUUUAGUUA	0.00685 ± 0.0041
UCCUGGAUGUCGAACGAUAGUAUUUAGUAUA	< 0.0001
UCCUGGAACAGCUUGCAAAGUAUUUUGUUA	0.0942 ± 0.021
UCCUGGAUGAGCUUGCAUAGUAUUAACAAA	0.00849 ± 0.0045
UCCUGCUACAGCUUGCAAUGUAUUUACAAA	0.0477 ± 0.014
UCCUGGAUCAGCUUGCAUAGUAUAUUCAAA	0.0428 ± 0.01
UCCUGGAUGUCGAAGCAUAGUAUUUAGAUUA	0.00757 ± 0.0041
UCCUGGAUCAGCUUGCUUAGAAUUUAGUUA	0.0318 ± 0.0073
UCCUGGAUGUCCUUGCAUAGUAUUAGUUA	0.0068 ± 0.004

Sequence	pre-steady-state target cleavage rate
UCCUGGAACAGCUUGGAUAGUAUUUAGAUA	0.137 ± 0.024
UCCUGGAUGUGCUUGCAAAGUAUUUAGAUA	0.0284 ± 0.008
UCCUCCUACAGCAAGCAUAGUAUUUACAAA	0.172 ± 0.032
UCCUGGAUGUCGAUGCAUAGUAUAUUGUUA	0.0249 ± 0.008
UCCUGGAUGUGCUUGCAUAGUAUUUGUUA	0.0295 ± 0.011
UCCUGGAUGUCGAUGCAUAGUUUUUAGUAA	0.0058 ± 0.0029
UCCUGGAUGUCGAUGCAUAGUAUUCUAGUUA	0.115 ± 0.023
UCCUCCUACAGCUUCGAUAGUAUUUAGAAA	0.0982 ± 0.019
UCCUGGAUGAGCUUGCAUAGUAUAAAGUAA	0.0682 ± 0.02
UCCUGGAACAGCUUGCAUAGUAUAAACAAA	0.0505 ± 0.015
UCCUGGAUGUCCAUGCAUAGUAAUUAGUUA	0.0249 ± 0.0072
UCCUGGAACAGCUUGCAUUGUAUUUACAAA	0.00788 ± 0.0043
UCCUGCUACACGUUGCAUAGUAUUUAGAAA	0.0396 ± 0.013
UCCUGGAUGUCCUACGAUAGUAUUUAGUUA	0.007 ± 0.004
UCCUGGAUGUCCUUGCAUUGUAUUUAGUAA	0.0421 ± 0.015
UCCUGGUACAGCUUGCAUAGUAUUUGUUA	0.0839 ± 0.022
UCCUGGUUCAGCUUGCAUAGUAUUUACUUA	0.0561 ± 0.02
